40 molecules from PubChem BioAssay (Tox21) can be followed below.

Each structure is given as a SMILES string. Results filed as inconclusive are left out. Where a call stands in place of a potency, no number is given. A number with no mark means an inactive call. Activity calls are given as the source filed them. The call rests on the fitted dose curve; in most records, active means well fitted activation curve with a large enough effect in the repeat runs; inconclusive means weak or mixed curves; inactive means flat fitted curve, though single readings scatter.
Potency means the concentration at half of the fitted maximal effect.

A short description of this assay: A CellTox Green Cytotoxicity Assay to monitor cytotoxicity in HEK293 cells - 40 hour (AID 1224871). Further: nearly all actives have a fitted effect of over 45% in size. The note with it: CellTox Green fluorescence; series mostly up to 76.8 µM. An excerpt:
National Center for Advancing Translational Sciences [NCATS]
NIH Chemical Genomics Center [NCGC]
U.S. Environmental Protection Agency [EPA]
National Institutes of Environmental Health Sciences [NIEHS]
National Toxicology Program [NTP]
Cell-based models are critical for drug discovery. Determining the natural cytotoxic effects resulting from test compounds is an essential research activity. A CellTox Green Cytotoxicity Assay to monitor cytotoxicity in real time of continues cell culture during 40 hours of the compound treatment was used to screen Tox21 10K library compounds in Hek293 cells. CellTox Green Cytotoxicity Assay is a nonlytic, homogeneous, biofluorescent method to measure cytotoxicity in cell culture after experimental manipulation. The assay system uses a proprietary asymmetric cyanine dye that is excluded from viable cells but preferentially stains the dead cell's DNA. […] Viable cells produce no appreciable increases in fluorescence. Therefore, the fluorescence signal produced by the binding interaction with dead cell DNA is proportional to cytotoxicity.
The mixture of Hek293 cell suspension and reagents were dispensed at 600cells/6 ul/well in 1536-well tissue culture treated black solid bottom plates using a Multidrop dispenser. After the assay plates were incubated at a 37 C/5% CO2 incubator for 5 hours, 23 nL of compounds dissolved in DMSO, positive and negative controls was transferred to the assay plate by a pintool work station. The plates were incubated at 37 C for 40 hours. The fluorescence intensity were measured at 0h, 8h, 16h, 24h, 32h and 40h time points using ViewLux plate reader during compound treatment.
On to `CC(C)C(=O)C(C)C`, for which the Potency result is “inactive”.
`CN1CCN(c2ccccc2/C=C2\SCCN(c3ccc(Cl)c(Cl)c3)C2=O)CC1`: the Potency is 43.6 µM (active).
Same read-out and setting: the result for `N#Cc1ccc(C/C(=N/NC(=O)Nc2ccc(OC(F)(F)F)cc2)c2cccc(C(F)(F)F)c2)cc1` reads “inactive”; that for `CCC(O)CO` (stereo not given), “inactive”.
Same read-out and setting: the value for `CCNc1nc(NC(C)(C)C)nc(OC)n1` was “inactive”.
On to `c1ccc2occc2c1`, for which the Potency result is “inactive”.
On the same count and under the same terms, the result for `O=c1[nH]cccc1O` reads “inactive”; that for `Cn1c(=O)[nH]c2ncn(C)c2c1=O`, “inactive”; that for `c1ccc(-c2nc3ccccc3[nH]2)cc1`, “inactive”.
`COc1cccc(-c2ccc(/C=C\CN3CCCCCC3)cc2Cl)c1`: the Potency was 43.4 µM (active).
The same measure, in the same setting: the result for `CC(C)(C)c1cc(CCC(=O)OCCSCCOC(=O)CCc2cc(C(C)(C)C)c(O)c(C(C)(C)C)c2)cc(C(C)(C)C)c1O` reads “inactive”.
Take `Cc1cccc2c1ccc1ccccc12`: the Potency entry was “inactive”.
Turning to `CC1CCC(C(C)(C)O)CC1` (stereo not given), the Potency result was “inactive”.
Regarding `Cc1cccc(C)c1C`, the Potency entry is “inactive”.
The same measure, in the same setting: the value for `CCCCCCCCc1ccc(Nc2ccc(CCCCCCCC)cc2)cc1` was “inactive”.
On to `SC1CCCCC1`, for which the Potency entry was “inactive”.
As to `O=C(Nc1ccc([N+](=O)[O-])cc1)Nc1ccc([N+](=O)[O-])cc1` (tested in a mixture with another compound), the Potency entry is “inactive”.
Turning to `CCCOC(=O)c1ccc(O)cc1`, the Potency entry was “inactive”.
Take `O=C1OCc2ccccc21`: the Potency entry was “inactive”.
`N#CCCOCCC#N`: the Potency result is “inactive”.
Turning to `C=C(C)CCO`, the Potency result is “inactive”.
With `CO[Si](OC)(c1ccccc1)c1ccccc1`, the Potency entry is “inactive”.
As for `S=C1NC=NC2N=CNC12` (stereo not given), the Potency result is “inactive”.
Take `CCCCCCCCSCc1cc(C)c(O)c(CSCCCCCCCC)c1`: the Potency entry was “inactive”.
Regarding `CCCC(=O)c1cc(O)c(O)cc1O`, the Potency result was “inactive”.
In the case of `[Cl][Sc]([Cl])[Cl]`, the Potency result is “inactive”.
As to `CC1(C)[C@H](C(=O)OCc2cccc(Oc3ccccc3)c2)[C@@H]1C=C(Cl)Cl`, the Potency result is “inactive”.
For the molecule `C/C(=N\[Si](C)(C)C)O[Si](C)(C)C`, the Potency entry is “inactive”.
On the same count and under the same terms, the result for `CCOC(=O)C1=NN(c2ccc(Cl)cc2Cl)C(C)(C(=O)OCC)C1` (stereo not given) reads “inactive”; that for `CCCCC/C=C\C=C\C(=O)OCC`, 20.3 µM (active); that for `COc1c(Br)cc(Br)c(C)c1Br`, “inactive”.
Take `COc1cc(C(C)C)ccc1C`: the cytotoxicity increase was -5.42% [at 15.8 µM].
Take `Cc1cc(Br)ccc1NC(=O)CCl`: the Potency is 30.9 µM (active).
Consider `CCCCCCCCCCCC(=O)Cl`, for which the Potency result was “inactive”.
On the same count and under the same terms, the result for `CCN(CCC#N)c1ccc(N=Nc2ccc([N+](=O)[O-])cc2)cc1` reads “inactive”.
For `CN1CCN(CCCN2c3ccccc3Sc3ccc(C(F)(F)F)cc32)CC1`, the Potency was 26.8 µM (active).
As for `C1CCSC1`, the Potency result is “inactive”.
As for `CCC(=O)OC/C=C(\C)CCC=C(C)C`, the Potency result is “inactive”.
Still for that read-out and setting: the result for `Cc1cc(F)ccc1-c1cc(N2CC[C@@H](O)[C@H]2CO)ncc1N(C)C(=O)C(C)(C)c1cc(C(F)(F)F)cc(C(F)(F)F)c1` reads 43 µM (active).
As to `COCCC(=O)OC`, the Potency entry was “inactive”.
